# About 410 targets per protein were measured; listed, in parts, are those with the strongest signals and a random draw of the rest.
# Legend:
# Assay in all cases: glycan array binding signal (z-score within array); higher = stronger binding
# Settings in all cases: glycan notation: IUPAC condensed, linker removed
# [1] = biological target: Fuc(a1-2)Gal(b1-3)GalNAc(b1-3)Gal
# Method in brief: (§1)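 From the Consortium for Functional Glycomics database, 3228 arrays were curated, keeping only those whose protein sequence was available. Binding is given as a within-array Z-score averaged across arrays sharing a protein sequence and across linkers. Negative Z-scores can be read as non-binding.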
# [2] = biological target: Fuc(a1-2)Gal(b1-4)GlcNAc(b1-3)Gal(b1-4)GlcNAc
# Method in brief: as §1
# [3] = biological target: Fuc(a1-2)Gal(b1-4)GlcNAc(b1-3)Gal(b1-4)GlcNAc(b1-3)Gal(b1-4)GlcNAc
# Method in brief: as §1
# [4] = biological target: Fuc(a1-2)Gal(b1-4)[Fuc(a1-3)]GlcNAc(b1-3)Gal(b1-4)[Fuc(a1-3)]GlcNAc(b1-3)Gal(b1-4)[Fuc(a1-3)]GlcNAc
# Method in brief: as §1
# [5] = biological target: Fuc(a1-2)[Gal(a1-3)]Gal(b1-4)Glc
# Method in brief: as §1
# [6] = biological target: Fuc(a1-2)[Gal(a1-3)]Gal(b1-4)[Fuc(a1-3)]GlcNAc
# Method in brief: as §1
# [7] = biological target: Fuc(a1-2)[GalNAc(a1-3)]Gal(b1-4)GlcNAc
# Method in brief: as §1
# [8] = biological target: Fuc(a1-2)[GalNAc(a1-3)]Gal(b1-4)[Fuc(a1-3)]GlcNAc
# Method in brief: as §1
# Gal(b1-2)Gal = biological target: Gal(b1-2)Gal
# Method in brief: as §1
# [9] = biological target: Gal(b1-3)GalNAc(b1-4)Gal(b1-4)Glc
# Method in brief: as §1
# Gal(b1-4)Glc6S = biological target: Gal(b1-4)Glc6S
# Method in brief: as §1
# Gal3S6S(b1-4)GlcNAc6S = biological target: Gal3S6S(b1-4)GlcNAc6S
# Method in brief: as §1
# Gal6S(b1-4)GlcNAc = biological target: Gal6S(b1-4)GlcNAc
# Method in brief: as §1
# [10] = biological target: GlcNAc(b1-3)Gal(b1-4)GlcNAc
# Method in brief: as §1
# [11] = biological target: GlcNAc(b1-4)[GlcNAc(b1-6)]GalNAc
# Method in brief: as §1
# [12] = biological target: Man(a1-2)Man(a1-2)Man(a1-3)Man
# Method in brief: as §1
# [13] = biological target: Neu5Ac(a2-3)Gal(b1-3)GalNAc(b1-3)Gal(a1-4)Gal(b1-4)Glc
# Method in brief: as §1
# [14] = biological target: Neu5Ac(a2-3)Gal(b1-3)GalNAc6S
# Method in brief: as §1
# [15] = biological target: Neu5Ac(a2-3)GalNAc(b1-4)GlcNAc
# Method in brief: as §1
# [16] = biological target: Neu5Ac(a2-6)Gal(b1-4)GlcNAc
# Method in brief: as §1
# [17] = biological target: Neu5Ac(a2-6)Gal(b1-4)GlcNAc(b1-3)Gal(b1-4)[Fuc(a1-3)]GlcNAc(b1-3)Gal(b1-4)[Fuc(a1-3)]GlcNAc
# Method in brief: as §1
# [18] = biological target: Neu5Ac9Ac(a2-6)Gal(b1-4)GlcNAc
# Method in brief: as §1
# [19] = biological target: Fuc(a1-2)Gal(b1-3)[Fuc(a1-4)]GlcNAc
# Method in brief: as §1
# Fuc(a1-2)Gal(b1-4)Glc = biological target: Fuc(a1-2)Gal(b1-4)Glc
# Method in brief: as §1
# [20] = biological target: Fuc(a1-2)Gal(b1-4)[Fuc(a1-3)]GalNAc(b1-3)Gal(b1-4)[Fuc(a1-3)]GlcNAc
# Method in brief: as §1
# Fuc(a1-2)[Gal(a1-3)]Gal = biological target: Fuc(a1-2)[Gal(a1-3)]Gal
# Method in brief: as §1
# [21] = biological target: Fuc(a1-2)[GalNAc(a1-3)]Gal(b1-3)GlcNAc
# Method in brief: as §1
# Fuc(a1-3)GlcNAc = biological target: Fuc(a1-3)GlcNAc
# Method in brief: as §1
# [22] = biological target: Gal(a1-3)[Gal(a1-4)]Gal(b1-4)GlcNAc
# Method in brief: as §1
# Gal(a1-4)Gal(b1-4)GalNAc = biological target: Gal(a1-4)Gal(b1-4)GalNAc
# Method in brief: as §1
# [23] = biological target: Gal(b1-3)[GlcNAc(b1-6)]GalNAc
# Method in brief: as §1
# Gal(b1-4)GlcNAc = biological target: Gal(b1-4)GlcNAc
# Method in brief: as §1
# Gal3S(b1-4)Glc6S = biological target: Gal3S(b1-4)Glc6S
# Method in brief: as §1
# Gal6S(b1-4)Glc6S = biological target: Gal6S(b1-4)Glc6S
# Method in brief: as §1
# GalNAc(a1-3)Gal = biological target: GalNAc(a1-3)Gal
# Method in brief: as §1
# Glc(a1-4)Glc = biological target: Glc(a1-4)Glc
# Method in brief: as §1
# [24] = biological target: GlcNAc(b1-2)Gal(b1-3)GlcNAc
# Method in brief: as §1
# [25] = biological target: Man(a1-2)Man(a1-2)Man(a1-3)[Man(a1-2)Man(a1-6)[Man(a1-3)]Man(a1-6)]Man(b1-4)GlcNAc(b1-4)GlcNAc
# Method in brief: as §1
# Man(a1-3)[Man(a1-6)]Man = biological target: Man(a1-3)[Man(a1-6)]Man
# Method in brief: as §1
# [26] = biological target: Neu5Ac(a2-3)Gal(b1-3)[Fuc(a1-4)]GlcNAc
# Method in brief: as §1
# [27] = biological target: Neu5Ac(a2-3)Gal(b1-4)[Fuc(a1-3)]GlcNAc6S
# Method in brief: as §1
# [28] = biological target: Neu5Ac(a2-3)[GalNAc(b1-4)]Gal(b1-4)Glc
# Method in brief: as §1
# [29] = biological target: Fuc(a1-3)[GalNAc(b1-4)]Gal(b1-4)GlcNAc
# Method in brief: as §1
# [30] = biological target: Gal(b1-3)[GlcNAc(b1-6)]GlcNAc
# Method in brief: as §1
# [31] = biological target: Gal(b1-4)GlcNAc(b1-3)Gal(b1-4)[Fuc(a1-3)]GlcNAc(b1-3)Gal(b1-4)[Fuc(a1-3)]GlcNAc
# Method in brief: as §1
# GalNAc(b1-4)GlcNAc = biological target: GalNAc(b1-4)GlcNAc
# Method in brief: as §1
# [32] = biological target: GlcNAc(a1-3)Gal(b1-4)GlcNAc
# Method in brief: as §1
# [33] = biological target: GlcNAc(b1-3)Gal(b1-3)GalNAc
# Method in brief: as §1
# [34] = biological target: GlcNAc(b1-4)GlcNAc(b1-4)GlcNAc(b1-4)GlcNAc(b1-4)GlcNAc
# Method in brief: as §1
# [35] = biological target: GlcNAc(b1-4)GlcNAc(b1-4)GlcNAc(b1-4)GlcNAc(b1-4)GlcNAc(b1-4)GlcNAc
# Method in brief: as §1
# [36] = biological target: Neu5Ac(a2-3)Gal(b1-3)[Neu5Ac(a2-3)Gal(b1-4)]GlcNAc
# Method in brief: as §1
# Neu5Ac(a2-3)Gal(b1-4)Glc = biological target: Neu5Ac(a2-3)Gal(b1-4)Glc
# Method in brief: as §1
# [37] = biological target: Neu5Ac(a2-3)Gal(b1-4)GlcNAc(b1-3)Gal(b1-4)GlcNAc
# Method in brief: as §1
# [38] = biological target: Neu5Ac(a2-3)Gal(b1-4)GlcNAc(b1-3)Gal(b1-4)GlcNAc(b1-3)Gal(b1-4)GlcNAc
# Method in brief: as §1
# [39] = biological target: Neu5Ac(a2-8)Neu5Ac(a2-8)Neu5Ac(a2-8)Neu5Ac(a2-3)[GalNAc(b1-4)]Gal(b1-4)Glc
# Method in brief: as §1
# [40] = biological target: Neu5Gc(a2-3)Gal(b1-4)GlcNAc
# Method in brief: as §1
binder,measurement,setting,value
"CLEC-6 (Homo sapiens), Q8WXI8 (protein) MGLEKPQSKLEGGMHPQLIPSVIAVVFILLLSVCFIASCLVTHHNFSRCKRGTGVHKLEHHAKLKCIKEKSELKSAEGSTWNCCPIDWRAFQSNCYFPLTDNKTWAESERNCSGMGAHLMTISTEAEQNFIIQFLDRRLSYFLGLRDENAKGQWRWVDQTPFNPRRVFWHKNEPDNSQGENCVVLVYNQDKWAWNDVPCNFEASRICKIPGTTLN",glycan array binding signal (z-score),[1],6.22
same,glycan array binding signal (z-score),[2],-0.176
same,glycan array binding signal (z-score),[3],-0.295
same,glycan array binding signal (z-score),[4],0.12
same,glycan array binding signal (z-score),[5],-0.282
same,glycan array binding signal (z-score),[6],-0.276
same,glycan array binding signal (z-score),[7],-0.239
same,glycan array binding signal (z-score),[8],-0.102
same,glycan array binding signal (z-score),Gal(b1-2)Gal,-0.038
same,glycan array binding signal (z-score),[9],-0.328
same,glycan array binding signal (z-score),Gal(b1-4)Glc6S,-0.263
same,glycan array binding signal (z-score),Gal3S6S(b1-4)GlcNAc6S,6.21
same,glycan array binding signal (z-score),Gal6S(b1-4)GlcNAc,-0.239
same,glycan array binding signal (z-score),[10],-0.077
same,glycan array binding signal (z-score),[11],-0.138
same,glycan array binding signal (z-score),[12],1.94
same,glycan array binding signal (z-score),[13],-0.144
same,glycan array binding signal (z-score),[14],-0.077
same,glycan array binding signal (z-score),[15],-0.104
same,glycan array binding signal (z-score),[16],-0.221
same,glycan array binding signal (z-score),[17],1.59
same,glycan array binding signal (z-score),[18],-0.166
"TLEC1 (Arabidopsis thaliana), Q9C5Q9 (protein) MSGASSVSSICSSNVSLIPTGPQVFINFRGKDLRKGFMSFLKPALKKEKINVFIDEQEERGKYLISLFDTIGESKIALVIFSEGYCESHWCMDELVKIKEYMDQNRLIIIPIFYRLDLDVVKDLTGKFGDNFWDLVDKYQPEPKKLHKWTEALFSVCELFSLILPKHSDISDRDFVKSIVKAVKKVQKNFFQRRNGEIEYQDFSVPACKLTITMHESPNEEAVQVTVLNEFYQMKNQSPVPSYEFKFWVDLTRPKGNVFMIDARDLSIAWSEDSNHWTWLPLPNQNSNESVMEIAFLKSASWLDVAGKFDTRYLTPRTRYEVVFVVKLEYTFEWETLVKLKLDLPNTWEKPQEQSVDMFDYISDQWLDIPVGEFTTSKKNVGEISFAMYEHECQLWKSGLFVKGVTIRPKY",glycan array binding signal (z-score),[1],0.538
same,glycan array binding signal (z-score),[19],-0.075
same,glycan array binding signal (z-score),Fuc(a1-2)Gal(b1-4)Glc,1.08
same,glycan array binding signal (z-score),[2],0.966
same,glycan array binding signal (z-score),[20],1.49
same,glycan array binding signal (z-score),Fuc(a1-2)[Gal(a1-3)]Gal,-0.268
same,glycan array binding signal (z-score),[5],-0.089
same,glycan array binding signal (z-score),[21],0.897
same,glycan array binding signal (z-score),Fuc(a1-3)GlcNAc,1.82
same,glycan array binding signal (z-score),[22],-0.228
same,glycan array binding signal (z-score),Gal(a1-4)Gal(b1-4)GalNAc,-0.13
same,glycan array binding signal (z-score),[23],-0.317
same,glycan array binding signal (z-score),Gal(b1-4)GlcNAc,-0.385
same,glycan array binding signal (z-score),Gal3S(b1-4)Glc6S,1.16
same,glycan array binding signal (z-score),Gal3S6S(b1-4)GlcNAc6S,12.3
same,glycan array binding signal (z-score),Gal6S(b1-4)Glc6S,1.65
same,glycan array binding signal (z-score),GalNAc(a1-3)Gal,-0.288
same,glycan array binding signal (z-score),Glc(a1-4)Glc,-0.148
same,glycan array binding signal (z-score),[24],-0.386
same,glycan array binding signal (z-score),[12],-0.005
same,glycan array binding signal (z-score),[25],-0.509
same,glycan array binding signal (z-score),Man(a1-3)[Man(a1-6)]Man,-0.105
same,glycan array binding signal (z-score),[26],-0.525
same,glycan array binding signal (z-score),[27],-0.464
same,glycan array binding signal (z-score),[28],-0.46
chitinase 3-like protein 2 (Homo sapiens) (protein) YKLVCYFTQWSQDRQEPGKFTPENIDPFLCSHLIYSFASIENNKVIIKDKSEVMLYQTINSLKTKNPKLKILLSIGGYLFGSKGFHPMVDSSTSRLEFINSIILFLRNHNFDGLDVSWIYPDQKENTHFTVLIHELAEAFQKDFTKSTKERLLLTAGVSAGRQMIDNSYQVEKLAKDLDFINLLSFDFHGSWEKPLITGHNSPLSKGWQDRGPSSYYNVEYAVGYWIHKGMPSEKVVMGIPTYGHSFTLASAETTVGAPASGPGAAGPITESSGFLAYYEICQFLKGAKITRLQDQQVPYAVKGNQWVGYDDVKSMETKVQFLKNLNLGGAMIWSIDMDDFTGKSCNQGPYPLVQAVKRSLGSL,glycan array binding signal (z-score),[1],-0.164
same,glycan array binding signal (z-score),[20],-0.22
same,glycan array binding signal (z-score),[29],-0.196
same,glycan array binding signal (z-score),[30],-0.209
same,glycan array binding signal (z-score),[31],-0.183
same,glycan array binding signal (z-score),GalNAc(b1-4)GlcNAc,2.63
same,glycan array binding signal (z-score),[32],-0.271
same,glycan array binding signal (z-score),[33],-0.22
same,glycan array binding signal (z-score),[34],7.67
same,glycan array binding signal (z-score),[35],9.06
same,glycan array binding signal (z-score),[36],-0.116
same,glycan array binding signal (z-score),Neu5Ac(a2-3)Gal(b1-4)Glc,-0.233
same,glycan array binding signal (z-score),[37],-0.269
same,glycan array binding signal (z-score),[38],-0.127
same,glycan array binding signal (z-score),[39],1.51
same,glycan array binding signal (z-score),[40],0.093

# From the supplement of paper PMC8728848
